Assay [1] deals with Nuclear receptor subfamily 1 group I member 2 (Homo sapiens) (UniProt O75469). Description: Human pregnane X receptor (PXR) small molecule agonists, qHTS assay (AID 1346982). Also: nearly all actives have a fitted effect of over 35% in size. Also: potency is read from the fitted curve at half-maximal effect. An outline of the steps:
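PXR-Luc HepG2 cells (CYP3A4 promoter-driven luciferase) were seeded in medium with 5% charcoal-stripped FBS, left 5 hr at 37 C, then exposed to compounds in DMSO for 24 hr. Luminescence was read after ONE-Glo addition.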

Assay [2] has as its target Cytochrome P450 2D6 (Homo sapiens) (UniProt P10635). Briefly: Cytochrome P450 Family 2 Subfamily D Member 6 (CYP2D6) small molecule antagonists: luciferase reporter qHTS assay (AID 1671196). Also: nearly all actives have a fitted effect of over 50% in size. Also: potency is read from the fitted curve at half-maximal effect. As to activity change, negative = inhibition: series mostly up to about 120 µM. An outline of the steps:
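CYP2D6 enzyme–substrate mix was held with compound for 10 min at room temperature, then NADPH regeneration solution was added and the reaction ran 1 h at room temperature. Luciferin product was detected by luminescence after 20 min with detection reagent.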

For assay [3], the target named is Cytochrome P450 2C19 (Homo sapiens) (UniProt P33261). Briefly: Cytochrome P450 Family 2 Subfamily C Member 19 (CYP2C19) small molecule antagonists: luciferase reporter qHTS assay (AID 1671197). Also: nearly all actives have a fitted effect of over 65% in size. Also: potency is read from the fitted curve at half-maximal effect. As to activity change, negative = inhibition: series mostly up to about 120 µM. An outline of the steps: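 Relative luminescence units recorded 20 min after the detection reagent stopped a 1 h, 37C CYP2C19 reaction on proluciferin substrate, which was started by NADPH regeneration following 10 min room-temperature compound preincubation; ketoconazole positive control.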

Assay [4] deals with Cytochrome P450 2C9 (Homo sapiens) (UniProt P11712). Briefly: Cytochrome P450 Family 2 Subfamily C Member 9 (CYP2C9) small molecule antagonists: luciferase reporter qHTS assay (AID 1671198). Also: nearly all actives have a fitted effect of over 50% in size. Also: potency is read from the fitted curve at half-maximal effect. As to activity change, negative = inhibition: series mostly up to about 120 µM. An outline of the steps:
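CYP2C9 activity was measured with a P450-Glo proluciferin substrate. Enzyme–substrate mix was held with compound for 10 min at room temperature, then NADPH regeneration solution was added for 1 h at 37C. Luciferin product was read as luminescence.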

The target of assay [5] is Cytochrome P450 1A2 (Homo sapiens) (UniProt P05177). Description: Cytochrome P450 Family 1 Subfamily A Member 2 (CYP1A2) small molecule antagonists: luciferase reporter qHTS assay (AID 1671199). Also: nearly all actives have a fitted effect of over 50% in size. Also: potency is read from the fitted curve at half-maximal effect. As to activity change, negative = inhibition: series mostly up to about 120 µM. The essentials:
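Human CYP1A2 activity measured with a P450-Glo proluciferin substrate; compounds in DMSO preincubated 10 min at room temperature with enzyme-substrate mix, then NADPH regeneration system added for 1 h. Luciferin detection reagent, 20 min, luminescence read.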

Assay [6] concerns the target Voltage-gated inwardly rectifying potassium channel KCNH2 (Homo sapiens) (UniProt Q12809). Description: Human Ether-a-go-go-Related Gene (hERG) channel small molecule antagonists: fluorescence cell-based qHTS assay (AID 1671200). Also: nearly all actives have a fitted effect of over 50% in size. Also: potency is read from the fitted curve at half-maximal effect.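 As to activity change, negative = inhibition: hERG-expressing U2OS cells given a thallium stimulus after FluxOR II dye loading; series mostly up to about 77 µM.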 An outline of the steps:
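First, 1000 cells per well are seeded and cultured overnight at 37 C. Next, FluxOR II dye is loaded for 1 h at room temperature, protected from light. After 10 more minutes, stimulus is added and fluorescence is read.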

Assay [7] concerns the target Cytochrome P450 3A4 (Homo sapiens) (UniProt P08684). Briefly: Cytochrome P450 Family 3 Subfamily A Member 4 (CYP3A4) small molecule antagonists: luciferase reporter qHTS assay (AID 1671201). Also: nearly all actives have a fitted effect of over 50% in size. Also: potency is read from the fitted curve at half-maximal effect. As to activity change, negative = inhibition: series mostly up to about 120 µM. An outline of the steps: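 Enzyme and proluciferin substrate are mixed with test chemicals for 10 min, then NADPH regeneration system drives turnover for 1 h at room temperature. A detection reagent halts the reaction; luminescence after 20 min gives relative activity.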

For assay [8], the target named is Nuclear receptor subfamily 1 group I member 2 (Rattus norvegicus) (UniProt Q9R1A7). Briefly: Rat pregnane X receptor (rPXR) activation by small molecules, qHTS assay (AID 1346983). Also: nearly all actives have a fitted effect of over 20% in size. As to conditions: rPXR luciferase reporter cells, One-Glo luminescence, 24 h; stronger effect = higher value. The essentials:
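Cell-based rPXR luciferase reporter assay, 2,000 cells per well, rested 5hr at 37 C before compound addition in DMSO, then 24 hr at 37 C. One-Glo reagent was added and luminescence read after 30 min at room temperature.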

For assay [9], the target named is Nuclear receptor subfamily 1 group I member 2 (Homo sapiens) (UniProt O75469). Description: Human pregnane X receptor (PXR) activation by small molecules, qHTS assay (AID 1346985). Also: nearly all actives have a fitted effect of over 40% in size. Also: potency is read from the fitted curve at half-maximal effect. An outline of the steps: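 DPX-2 cells (HepG2 co-transfected with a PXR response element and a CYP3A4-promoter luciferase construct) were seeded at 2,000 per well, rested 5 hr at 37C, then exposed to DMSO-dissolved compounds for 24 hr. Activation was read as luciferase luminescence.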

Assay [10] shares this target. Description: CYP3A4 induction through human pregnane X receptor (PXR) by small molecules, qHTS assay (AID 1346984). Also: nearly all actives have a fitted effect of over 40% in size. An outline of the steps:
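DPX-2 cells (HepG2 co-transfected with PXR and CYP3A4 promoter-luciferase) treated with compounds 24 h at 37C; luciferin-IPA CYP3A4 substrate 3uM final added for 3 h, then One-Glo; luminescence read. qHTS format.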

Records with an inconclusive call do not appear. A number with no mark means an inactive call. Activity calls are given as the source filed them. Calls follow the shape of the dose curve; as a rule, active = well fitted curve in the direction sought with a large enough effect in the repeat runs; inconclusive = weak or mixed curves; inactive = no such curve, though single readings can be large; an effect the other way counts as inactive or inconclusive.
% is scaled to controls: 0 for no effect and ±100 for the full control effect.

Chain of Voltage-gated inwardly rectifying potassium channel KCNH2 (Homo sapiens) (Q12809 whole entry, looked up): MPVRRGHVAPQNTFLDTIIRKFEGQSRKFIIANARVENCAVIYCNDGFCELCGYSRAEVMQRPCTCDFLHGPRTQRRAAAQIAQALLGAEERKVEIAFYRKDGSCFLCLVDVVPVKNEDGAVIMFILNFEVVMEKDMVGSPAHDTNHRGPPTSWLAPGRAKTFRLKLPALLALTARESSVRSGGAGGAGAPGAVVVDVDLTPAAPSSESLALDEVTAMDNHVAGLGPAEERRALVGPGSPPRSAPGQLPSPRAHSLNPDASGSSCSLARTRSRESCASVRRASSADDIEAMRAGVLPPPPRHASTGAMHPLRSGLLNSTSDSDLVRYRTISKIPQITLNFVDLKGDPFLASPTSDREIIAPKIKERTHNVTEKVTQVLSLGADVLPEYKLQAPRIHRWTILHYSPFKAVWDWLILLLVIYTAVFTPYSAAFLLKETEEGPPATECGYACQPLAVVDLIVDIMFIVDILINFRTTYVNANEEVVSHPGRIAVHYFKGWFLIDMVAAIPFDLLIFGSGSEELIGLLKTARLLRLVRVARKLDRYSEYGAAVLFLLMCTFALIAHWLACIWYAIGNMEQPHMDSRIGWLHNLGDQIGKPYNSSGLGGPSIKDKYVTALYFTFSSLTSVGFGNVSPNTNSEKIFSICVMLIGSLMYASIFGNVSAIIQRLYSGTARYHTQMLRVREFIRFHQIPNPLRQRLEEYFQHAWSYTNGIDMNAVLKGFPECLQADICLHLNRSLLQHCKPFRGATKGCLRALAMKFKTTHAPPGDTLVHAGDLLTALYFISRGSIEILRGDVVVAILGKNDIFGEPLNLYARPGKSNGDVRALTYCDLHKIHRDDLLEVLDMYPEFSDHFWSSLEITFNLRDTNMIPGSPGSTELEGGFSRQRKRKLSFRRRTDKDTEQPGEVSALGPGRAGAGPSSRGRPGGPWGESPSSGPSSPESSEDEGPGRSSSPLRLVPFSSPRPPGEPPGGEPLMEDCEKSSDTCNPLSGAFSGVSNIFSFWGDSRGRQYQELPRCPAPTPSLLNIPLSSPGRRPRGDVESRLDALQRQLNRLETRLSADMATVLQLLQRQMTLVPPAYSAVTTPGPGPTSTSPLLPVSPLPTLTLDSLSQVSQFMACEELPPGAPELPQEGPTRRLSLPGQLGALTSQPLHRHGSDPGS
Chain of Cytochrome P450 1A2 (Homo sapiens) (P05177 whole entry, looked up): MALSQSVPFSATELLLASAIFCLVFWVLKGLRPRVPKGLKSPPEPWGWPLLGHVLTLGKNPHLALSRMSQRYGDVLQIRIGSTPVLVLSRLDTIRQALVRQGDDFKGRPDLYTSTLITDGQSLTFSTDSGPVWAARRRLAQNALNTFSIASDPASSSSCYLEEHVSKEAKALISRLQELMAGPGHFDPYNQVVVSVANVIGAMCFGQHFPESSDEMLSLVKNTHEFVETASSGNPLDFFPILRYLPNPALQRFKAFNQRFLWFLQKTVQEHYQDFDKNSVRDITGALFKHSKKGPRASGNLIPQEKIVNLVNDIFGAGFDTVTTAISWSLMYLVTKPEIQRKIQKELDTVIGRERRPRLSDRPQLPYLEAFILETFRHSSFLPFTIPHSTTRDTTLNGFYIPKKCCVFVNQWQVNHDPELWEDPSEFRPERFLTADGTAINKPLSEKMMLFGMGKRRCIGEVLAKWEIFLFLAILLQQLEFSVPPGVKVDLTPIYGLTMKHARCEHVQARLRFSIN
Chain of Cytochrome P450 3A4 (Homo sapiens) (P08684 whole entry, looked up): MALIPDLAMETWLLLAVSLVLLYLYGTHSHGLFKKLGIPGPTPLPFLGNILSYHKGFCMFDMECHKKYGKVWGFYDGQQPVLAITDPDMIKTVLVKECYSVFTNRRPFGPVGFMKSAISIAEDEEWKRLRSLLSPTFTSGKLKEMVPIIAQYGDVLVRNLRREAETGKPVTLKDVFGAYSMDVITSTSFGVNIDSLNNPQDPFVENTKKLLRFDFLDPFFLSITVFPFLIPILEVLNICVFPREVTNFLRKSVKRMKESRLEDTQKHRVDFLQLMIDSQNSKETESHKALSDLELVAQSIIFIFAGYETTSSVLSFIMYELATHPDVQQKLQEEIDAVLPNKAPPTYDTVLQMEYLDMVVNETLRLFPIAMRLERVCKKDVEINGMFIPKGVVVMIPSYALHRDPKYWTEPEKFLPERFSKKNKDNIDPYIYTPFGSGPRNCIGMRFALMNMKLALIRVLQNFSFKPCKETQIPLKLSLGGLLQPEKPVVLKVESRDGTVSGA
Chain of Nuclear receptor subfamily 1 group I member 2 (Homo sapiens) (O75469 whole entry, looked up): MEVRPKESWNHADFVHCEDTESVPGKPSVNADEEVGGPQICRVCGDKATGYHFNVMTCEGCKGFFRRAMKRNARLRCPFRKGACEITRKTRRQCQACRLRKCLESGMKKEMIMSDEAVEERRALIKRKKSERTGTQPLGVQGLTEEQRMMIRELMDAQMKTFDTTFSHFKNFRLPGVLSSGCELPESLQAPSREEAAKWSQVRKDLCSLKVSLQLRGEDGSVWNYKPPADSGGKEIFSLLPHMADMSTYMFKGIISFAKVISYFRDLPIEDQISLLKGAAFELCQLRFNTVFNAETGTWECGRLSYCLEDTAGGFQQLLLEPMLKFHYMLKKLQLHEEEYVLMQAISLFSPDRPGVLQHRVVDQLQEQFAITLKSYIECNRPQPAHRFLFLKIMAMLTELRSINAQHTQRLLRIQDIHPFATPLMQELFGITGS
Chain of Cytochrome P450 2C9 (Homo sapiens) (P11712 whole entry, looked up): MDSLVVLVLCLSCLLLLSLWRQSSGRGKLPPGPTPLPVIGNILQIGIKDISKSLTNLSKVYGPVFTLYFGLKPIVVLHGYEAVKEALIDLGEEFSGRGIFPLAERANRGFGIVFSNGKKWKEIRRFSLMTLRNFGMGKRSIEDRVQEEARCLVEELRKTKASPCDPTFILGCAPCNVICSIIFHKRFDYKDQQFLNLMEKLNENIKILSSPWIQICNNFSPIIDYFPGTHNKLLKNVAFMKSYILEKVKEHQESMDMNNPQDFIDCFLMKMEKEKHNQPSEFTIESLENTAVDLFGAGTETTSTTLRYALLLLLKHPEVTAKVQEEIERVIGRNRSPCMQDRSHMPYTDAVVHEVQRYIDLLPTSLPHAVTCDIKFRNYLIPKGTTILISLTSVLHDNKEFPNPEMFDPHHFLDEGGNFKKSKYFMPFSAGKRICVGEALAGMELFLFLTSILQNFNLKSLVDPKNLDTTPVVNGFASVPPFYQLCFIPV
Chain of Cytochrome P450 2D6 (Homo sapiens) (P10635 whole entry, looked up): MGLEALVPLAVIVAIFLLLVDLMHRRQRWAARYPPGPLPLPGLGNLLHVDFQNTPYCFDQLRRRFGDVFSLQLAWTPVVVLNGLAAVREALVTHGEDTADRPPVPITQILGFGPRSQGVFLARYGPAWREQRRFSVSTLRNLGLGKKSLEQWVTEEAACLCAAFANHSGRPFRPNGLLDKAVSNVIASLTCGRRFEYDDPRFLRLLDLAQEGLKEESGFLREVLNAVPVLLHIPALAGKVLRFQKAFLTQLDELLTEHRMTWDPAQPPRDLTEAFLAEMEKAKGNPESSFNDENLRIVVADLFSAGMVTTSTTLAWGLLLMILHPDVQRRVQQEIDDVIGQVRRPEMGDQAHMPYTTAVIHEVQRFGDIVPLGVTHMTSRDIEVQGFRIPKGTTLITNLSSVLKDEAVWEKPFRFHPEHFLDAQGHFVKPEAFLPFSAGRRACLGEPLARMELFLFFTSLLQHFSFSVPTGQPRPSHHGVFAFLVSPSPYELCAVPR
Chain of Cytochrome P450 2C19 (Homo sapiens) (P33261 whole entry, looked up): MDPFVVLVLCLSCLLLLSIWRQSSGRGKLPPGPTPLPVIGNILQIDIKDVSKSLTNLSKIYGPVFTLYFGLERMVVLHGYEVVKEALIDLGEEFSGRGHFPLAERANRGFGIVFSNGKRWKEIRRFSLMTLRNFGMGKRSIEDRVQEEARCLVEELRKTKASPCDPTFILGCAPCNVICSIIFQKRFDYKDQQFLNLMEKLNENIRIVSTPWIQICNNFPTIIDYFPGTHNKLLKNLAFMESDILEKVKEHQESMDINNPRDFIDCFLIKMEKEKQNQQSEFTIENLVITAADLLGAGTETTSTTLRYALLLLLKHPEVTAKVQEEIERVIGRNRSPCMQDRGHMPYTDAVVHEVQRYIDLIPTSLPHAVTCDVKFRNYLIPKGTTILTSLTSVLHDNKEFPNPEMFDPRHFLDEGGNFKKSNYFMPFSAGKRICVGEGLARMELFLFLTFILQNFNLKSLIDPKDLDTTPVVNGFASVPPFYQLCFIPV
Chain of Nuclear receptor subfamily 1 group I member 2 (Rattus norvegicus) (Q9R1A7 whole entry, looked up): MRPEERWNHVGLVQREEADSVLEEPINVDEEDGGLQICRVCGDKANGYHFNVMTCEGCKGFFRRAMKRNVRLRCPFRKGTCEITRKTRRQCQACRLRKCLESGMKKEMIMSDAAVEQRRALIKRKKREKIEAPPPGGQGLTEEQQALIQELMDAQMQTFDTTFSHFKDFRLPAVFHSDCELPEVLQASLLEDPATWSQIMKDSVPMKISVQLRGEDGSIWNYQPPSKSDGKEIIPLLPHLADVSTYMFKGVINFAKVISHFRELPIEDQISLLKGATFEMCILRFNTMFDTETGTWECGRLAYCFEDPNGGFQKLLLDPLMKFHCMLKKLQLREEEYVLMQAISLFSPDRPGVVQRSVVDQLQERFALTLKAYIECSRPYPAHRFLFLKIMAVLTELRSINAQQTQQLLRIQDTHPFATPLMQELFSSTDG

Turning to `CCCCCC/C=C/C(=O)OC`, the Potency entry in [1], in assay [2], in [3], in assay [4], in assay [5] and in [6] was “inactive” throughout.
In the case of `CC1=NN(c2ccc(S(=O)(=O)O)cc2)C(=O)C1`, the Potency result in assay [1], in assay [2], in assay [4], in assay [5], in assay [6] and in assay [7] was “inactive” in each case. Further, the Potency in assay [3] was 79.6 µM (active).
As for `CC(=O)OC1CCCCC1C(C)(C)C` (stereo not drawn), the Potency entry in assay [1], in assay [2], in assay [3], in assay [4], in assay [5] and in assay [6] was “inactive” each time. In addition, in assay [7], the Potency entry was “inactive”.
Take `O=C[O][Al]([O]C=O)[O]C=O`: the Potency result in [1], in assay [2], in assay [3], in [4], in assay [5] and in assay [6] was “inactive” in each case. Besides, the Potency result in [7] is “inactive”.
As to `O=C1NC(c2ccccc2)(c2ccccc2)C(=O)N1COP(=O)(O)O`, the Potency result in assay [1], in assay [2], in [3], in assay [4], in assay [5] and in assay [6] was “inactive” in each case. For the same compound, the Potency entry in assay [7] is “inactive”.
Take `CC(=O)c1cc(C)oc1C`: the Potency entry in assay [1], in assay [2], in assay [4], in assay [5], in [6] and in assay [7] was “inactive” in each case. Further, the Potency in assay [3] was 32.9 µM (active).
As to `CCCCCCCCCCCCCCCCCCOCCO`, in assay [1], the activation was 0.259% [at 19 µM]. Moreover, the activity change, negative = inhibition in assay [2] was -7.3% [at 23.6 µM]; in [3], 7.26% [at 23.6 µM]; in assay [4], -10.3% [at 23.6 µM]; in assay [6] it was 3.84% [at 15.8 µM]; in [7], 11.9% [at 23.6 µM]. Further, the Potency in assay [5] was 7.12 µM (active).
For the compound `CCC(=O)Oc1ccc2c(c1)CC[C@@H]1[C@@H]2CC[C@@]2(C)[C@H]1C[C@@H](OC(=O)CC)[C@@H]2OC(=O)CC`, the Potency result in [1], in assay [2], in assay [5] and in assay [6] was “inactive” throughout. For the same compound, the Potency in assay [3] was 27.5 µM (active); in assay [4] it was 24.5 µM (active).
`COCCc1ccccn1`: the Potency entry in assay [1], in assay [2], in assay [3], in assay [4], in assay [5] and in assay [6] was “inactive” in each case.
With `C=Cc1ccc(C(C)(C)C)cc1`, the Potency entry in assay [1], in assay [2], in [3], in assay [4], in assay [5] and in assay [6] was “inactive” in each case.
Turning to `CCN(CC)CCN`, the Potency result in [1], in assay [2], in [3], in assay [4], in assay [5] and in assay [6] was “inactive” throughout. Besides, in [7], the Potency result is “inactive”.
As to `C=CCOC(=O)CCCCCC`, the Potency entry in assay [1], in assay [2], in assay [3], in assay [4], in assay [5] and in assay [6] was “inactive” in each case. For the same compound, in [7], the Potency entry was “inactive”.
Regarding `C=CC(=O)OCC1CCCO1` (stereo not drawn), the Potency entry in assay [1], in [2], in [3], in assay [4], in assay [5] and in assay [6] was “inactive” throughout.
As to `N[C@@H](Cc1ccc(O)cc1)C(=O)O`, the activation in assay [1] was -5.23% [at 8.39 µM]. In [8], the max activation was 3.66%. Besides, in assay [9], the Potency entry is “inactive”.
With `C[Si]1(C)O[Si](C)(C)O[Si](C)(C)O[Si](C)(C)O[Si](C)(C)O1`, the Potency entry in assay [1], in assay [2], in assay [3], in [4], in assay [5] and in [6] was “inactive” throughout. For the same compound, the Potency result in assay [7] was “inactive”.
As to `CC(C)C1OCCN1CCOC(=O)NCCCCCCNC(=O)OCCN1CCOC1C(C)C` (stereo not drawn), the Potency was 34.4 µM (active) in assay [1], 63.3 µM (active) in assay [2], 35.6 µM (active) in [3] and 10 µM (active) in assay [7]. In addition, the Potency entry in [4], in assay [5] and in assay [6] was “inactive” throughout.
Take `Cc1cc(C)c(C(=O)O)c(C)c1`: the Potency result in assay [1], in assay [2], in assay [3], in assay [4], in [6] and in assay [7] was “inactive” each time. The Potency in assay [5] was 39.9 µM (active).
On to `COc1cc(/C=C/C(N)=O)cc(OC)c1OC`, for which the Potency entry in [1], in assay [2], in [3], in assay [4] and in [6] was “inactive” throughout. For the same compound, the Potency in assay [5] was 21.9 µM (active).
Turning to `C=CCSSCCC`, the Potency result in assay [1], in assay [3], in assay [4], in assay [5], in assay [6] and in assay [7] was “inactive” each time. Also, in assay [2], the Potency was 56.2 µM (active).
Regarding `C[C@]12CCC(=O)C=C1CC[C@H]1[C@@H]3CC[C@](O)(C(=O)CO)[C@@]3(C)C[C@H](O)[C@@]12F`, the Potency result in [1], in assay [10], in assay [9], in assay [2], in assay [3] and in assay [5] was “inactive” each time. The Potency entry in assay [6] was “inactive”.
Consider `CCC(C(=O)OCCN1CCOC(c2ccccc2)C1C)c1ccccc1` (stereo not drawn), for which the Potency was 33.5 µM (active) in assay [1], 5.49 µM (active) in assay [2], 1.38 µM (active) in assay [3] and 4.9 µM (active) in assay [4]. Also, the Potency entry in assay [5] and in assay [6] was “inactive” throughout.
Turning to `COc1ccc(CCO)cc1`, the Potency entry in assay [1], in [2] and in [6] was “inactive” throughout. For the same compound, the Potency is 71 µM (active) in assay [3], 79.6 µM (active) in assay [4] and 63.3 µM (active) in assay [5].
`CC(C)c1ccc(C=O)cc1`: the Potency entry in assay [1], in [2], in [3], in [4], in [5] and in assay [6] was “inactive” throughout.
Regarding `CCCCSCCCC`, the Potency result in [1], in [2], in [5], in [6] and in assay [7] was “inactive” each time. Besides, the Potency in [3] is 79.6 µM (active); in assay [4], 63.3 µM (active).
On to `CC(=O)OC(C)=O`, for which the Potency entry in [1], in [2], in assay [4], in assay [5], in assay [6] and in [7] was “inactive” each time. In addition, the Potency in assay [3] is 72.3 µM (active).
With `CCOC(CN1CCN(CC(C)C(=O)c2ccccc2)CC1)c1ccccc1` (stereo not drawn), the Potency in [1] was 14.6 µM (active); in assay [9], 10 µM (active); in [2] it was 0.213 µM (active); in [6], 10.4 µM (active). The max activation in assay [8] was 1.41%. The activity change, negative = inhibition was 12.6% [at 23.6 µM] in assay [5] and 51.9% [at 23.6 µM] in assay [7].
As for `CCCCOC(=O)[C@H](C)O`, the Potency result in [1], in assay [2], in assay [3], in assay [4], in assay [5] and in [6] was “inactive” throughout. The Potency entry in assay [7] was “inactive”.
`COc1cc2c(cc1OC)CN(C(=O)[C@H](C)N[C@@H](CCc1ccccc1)C(=O)O)[C@H](C(=O)O)C2`: the Potency entry in [1], in [2], in assay [3], in [4], in assay [5] and in assay [6] was “inactive” in each case. Moreover, in assay [7], the Potency entry was “inactive”.
For the compound `CC(C)Nc1ccccc1`, the Potency entry in [1], in [2], in assay [3], in [4] and in [6] was “inactive” throughout.

Values taken from PubChem BioAssay (Tox21).
